# From PubChem BioAssay
# In the library only some 7.6% were active in any assay of this set; here they are far more common.
# p53 reactivation = re-activators of mutant p53 | H1299 p53-A138V BP100-luciferase reporter, luminescence, 24 h | Potency, µM (top dose mostly 92.2 µM), without a hit: at the highest dose activity change, positive = activation, most hits filed as activators | 320,000 tested, 0.063% active | AID 504706; note: potency is the fitted concentration of half-maximal effect; % of control where 0% means no effect; nearly all actives have a fitted effect of over 45% in size
#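 p53-null H1299 cells stably carrying temperature-sensitive p53-A138V and a BP100-luciferase reporter were pinned with compounds (4-point, 1:5 series) and held 24 hrs at 37 deg C. Luminescence was read 10 min after detection reagent.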
# VP16 counter = counter-screen for ROR gamma inhibitors: Gal4-VP16 reporter; Drosophila S2 Gal4-VP16 UAS-luciferase, luminescence, 20 h; Potency, µM (doses to about 53.6 µM), for inactives: at the highest dose activity, negative = inhibition, actives largely listed as inhibitors; 310,000 tested, 3.5% active; AID 2546;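 note: Gal4-VP16 expression switched on by copper sulfate through the metallothionein promoter; potency is the fitted concentration of half-maximal effect; % is set by controls: 0 for no effect and ±100 for the full control effect; nearly all actives have a fitted effect of over 50% in size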
# RORg inh = ROR gamma (mouse) transcription inhibition. Drosophila S2 Gal4-RORgamma UAS-luciferase reporter, 20 h. P51450. 310,000 tested, 5.4% active. Potency, µM (titrated, usually from 53.6 µM), for the others: at the top dose activity change, negative = inhibition, most hits filed as inhibitors. AID 2551; note: potency is the fitted concentration of half-maximal effect; % is set by controls: 0 for no effect and ±100 for the full control effect; nearly all actives have a fitted effect of over 60% in size
# Target sequence (P51450 whole entry, looked up, the tested form may be a part): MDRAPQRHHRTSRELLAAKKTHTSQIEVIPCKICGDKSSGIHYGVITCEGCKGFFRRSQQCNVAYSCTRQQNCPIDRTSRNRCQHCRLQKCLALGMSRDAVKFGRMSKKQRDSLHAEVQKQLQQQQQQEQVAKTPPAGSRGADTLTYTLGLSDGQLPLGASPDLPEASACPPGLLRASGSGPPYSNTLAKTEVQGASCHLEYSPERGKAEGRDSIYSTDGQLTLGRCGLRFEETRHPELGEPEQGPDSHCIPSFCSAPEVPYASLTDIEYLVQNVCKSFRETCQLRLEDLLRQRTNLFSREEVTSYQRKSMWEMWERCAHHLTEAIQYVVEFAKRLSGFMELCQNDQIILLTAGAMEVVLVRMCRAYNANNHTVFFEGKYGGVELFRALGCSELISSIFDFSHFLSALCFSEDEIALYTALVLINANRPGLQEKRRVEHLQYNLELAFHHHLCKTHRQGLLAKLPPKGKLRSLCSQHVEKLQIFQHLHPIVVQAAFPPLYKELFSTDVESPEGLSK
#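 Stable Schneider cell line, Gal4 DNA-binding domain fused to ROR gamma, UAS-luciferase. Cmpd 1 hr RT → CuSO4 700 uM final → 20 hr RT → luciferase reagent 10 min → luminescence.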
# Giardia killer = Giardia lamblia killing; Giardia lamblia trophozoite viability; activity change, % at 7.66 µM, hits read low; 340,000 tested, 0.15% active; in the data active = activity change below about -80%; inconclusive = between about -30% and that limit;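 note: parasites exposed to compound for two days anaerobically before the ATP read; % is set by controls: 0 for no effect and ±100 for the full control effect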
#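 Giardia trophozoites, 100 cells per well, were exposed to compounds for 48 hrs at 37 deg C under anaerobic conditions; viability was then read as ATP content by bioluminescence after 15-30 min at room temperature.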
# BRCA1 expr up = increases BRCA1 expression. 380,000 tested, 1.1% active. MCF7-BRCA1-FFLuc reporter, luminescence, 48 h; response scale: scaled: vehicle 0%, 10 µM genistein 100%. Potency, µM (doses to about 46.1 µM), inactives show at the highest dose activation, most hits filed as activators; note: potency is the fitted concentration of half-maximal effect; nearly all actives have a fitted effect of over 80% in size
#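 MCF7-BRCA1-FFLuc cells, 2000/well in phenol-red-free MEM, attached 2 h then treated 48 h at 37 C. Luciferase luminescence read 15 min after reagent; normalized to genistein maximum activation (10microM) and DMSO, concentration-response fitted.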
# ELG1 repair inh = blocks ELG1-dependent DNA repair in HEK293T cells | Potency, µM (titrated, usually from 46.1 µM), without a hit: at the top dose activity change, negative = inhibition, hits mostly inhibitors | HEK293T ELG1-luciferase reporter, luminescence, 16 h; DNA damage induced by 5-fluorouridine | 330,000 tested, 2.3% active; note: potency is the fitted concentration of half-maximal effect; % is set by controls: 0 for no effect and ±100 for the full control effect; nearly all actives have a fitted effect of over 55% in size
#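 Luminescence from the luciferase reporter, measured 30 min after ONE-Glo reagent at room temperature, was the read-out. Beforehand, 2,000 cells per well were exposed for 16 hr at 37 °C to 5-fluorouridine together with compound or vehicle.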
# An asterisk follows results filed as active; ? = inconclusive; nt = no result shown; [ ] = remark or other dose. Unless noted, calls come from the whole dose curve; as a rule, active = well fitted curve in the direction sought with a large enough effect; inconclusive = small, poorly fitted or top-dose-only effect, or another doubt; inactive = no such curve, though single readings can be large; an effect the other way counts as inactive or inconclusive.
SMILES,p53 reactivation,VP16 counter,RORg inh,Giardia killer,BRCA1 expr up,ELG1 repair inh
COc1ccc(C(=O)C2CCCN(Cc3cccn3-c3ccccn3)C2)cc1F (configuration not stated),-4.0%,-12.5%,?,17.2,-19.1%,-11.3%
COCCNC(=S)N(c1ccccc1)C(C)C,-0.7%,7.7%,-27.7%,12.5,7.7%,11.9%
CCOc1ccc2nc(N(CCCN(C)C)C(=O)c3ccc(S(=O)(=O)N4CCc5ccccc5C4)cc3)sc2c1,-22.9%,?,10µM*,-18.1,-1.0%,0.0%
CCOC(=O)N1CCC(NC(=O)c2ccc3c(c2)N(Cc2ccc(C)cc2)CCS3)CC1,1.7%,0.4%,-4.3%,-18.1,5.6%,?
Cc1ncc(CO)c2c1Oc1nc(-c3ccccc3F)nc(SCC(=O)N(C)c3ccccc3)c1C2,2.0%,?,?,12.3,-32.9%,2.91µM*
COc1ccc(CNC(=S)Nc2ccc(-c3ccccc3)cc2)cc1,4.4%,7.08µM*,?,9.1,20.2%,?
N#Cc1ccccc1NC(=O)CSc1nccn1CCc1ccccc1,?,12.9%,41.7%,8.9,11.2µM*,?
O=C(CSc1ccsc1[N+](=O)[O-])NCc1ccccc1,8.5%,12.8%,41.8%,?,?,?
O=C(c1ccc([N+](=O)[O-])o1)N1CCc2ccccc2C1,27.2%,6.9%,-29.7%,-86.0*,-64.2%,-9.0%
CCOC(=O)c1csc(NC(=O)Nc2cccc(Cl)c2)n1,5.2%,-5.5%,14.4%,5.7,-0.2%,4.8%
CCOc1ccccc1N1CCN(C(=O)CCCN2C(=O)c3cccc4cccc(c34)C2=O)CC1,-20.6%,-11.2%,11.1%,-26.5,-28.7%,23.1µM*
CC1CN(C(=O)Nc2cccc(C(F)(F)F)c2)CC(C)O1 (configuration not stated),2.0%,11.7%,5.7%,10.1,0.0%,5.1%
CCCC(=O)NC(=S)N1CCN(c2ccc([N+](=O)[O-])cc2)CC1,5.1%,?,3.16µM*,-25.1,-7.5%,?
Cc1ccc(C(=O)NCc2cccc(C(F)(F)F)c2)cc1S(=O)(=O)N1CCCCC1,9.3%,nt,nt,3.0,-4.3%,-5.9%
Nc1c(N(Cc2ccco2)C(=O)c2ccc(Br)cc2)c(=O)[nH]c(=O)n1Cc1ccccc1,6.2%,nt,nt,-12.3,-18.0%,0.0%
Nc1nc(CN2CCC(Cc3ccccc3)CC2)nc(Nc2ccccc2)n1,0.0%,-26.1%,10µM*,-8.3,-0.7%,-19.7%
CCCCNc1c2c3c(cccc3n(C)c1=O)C(=O)c1ccccc1-2,-11.4%,-0.4%,?,-6.3,-88.3%,16.4µM*
O=C(O)c1cc([N+](=O)[O-])c(Sc2nc3ccccc3[nH]2)c([N+](=O)[O-])c1,11.9%,3.3%,?,-1.0,-33.5%,7.8%
Cc1cc(NC(=O)CN(C)S(=O)(=O)c2ccc(-c3ccc(=O)[nH]n3)s2)ccc1Br,12.3%,?,12.6µM*,-10.7,-42.6%,24.0%
O=C(c1ccco1)N1N=C(C2CCCCC2)CC1(O)C(F)(F)F (configuration not stated),2.3%,5.2%,8.2%,-8.6,0.0%,13.8%
CNC(=O)C(=O)NCCC1CCCCN1S(=O)(=O)c1cccs1 (configuration not stated),-4.3%,nt,nt,29.1,3.6%,5.8%
CCOC(=O)c1c(C)[nH]c(C2=NNC(=Nc3ccccc3)SC2)c1C,?,11.2µM*,?,-8.4,-49.5%,?
O=C(Nc1ccc(Cl)cc1)N1CCc2ccccc2C1,-2.6%,?,0.891µM*,6.3,?,2.4%
Cn1c(Cc2c[nH]c3ccccc23)n[nH]c1=S,3.8%,6.1%,-19.2%,3.4,-24.9%,?
COC(=O)[C@@]1(Cc2ccc(OC)cc2)[C@@H]2C(=CC(=O)[C@H]2CC(=O)C(=O)N(C)C)CN1C(=O)c1ccccc1,-17.4%,?,?,-6.2,-53.3%,9.2µM*
SMILES,p53 reactivation,VP16 counter,RORg inh,Giardia killer,BRCA1 expr up,ELG1 repair inh
COc1ccc(C2C3C=CCC(c4ccccc4)C3C(=O)N2Cc2ccccc2)cc1Cl (configuration not stated),nt,?,?,-10.4,nt,nt
COc1ccc(CN2C(=O)CCC2(C)C(=O)NC2CCCCCC2)cc1 (configuration not stated),39.4%,-0.2%,-3.8%,-7.7,0.6%,-1.3%
COc1ccc(-c2nn(-c3ccccc3)cc2/C=N/Nc2cccc(C(=O)O)c2)cc1,0.3%,-3.3%,?,7.2,60.4%,?
COc1ccc(C(C)=O)cc1CC(=O)Nc1ccccc1-c1ccccc1,-8.2%,2.3%,22.2%,-15.8,7.0%,11.6µM*
CCCOc1cccc(C(=O)Nc2cccnc2)c1,4.4%,16.1%,44.9%,-5.3,0.5%,9.3%
O=C(Nc1ccc(N2CCN(C(=O)c3ccco3)CC2)cc1)c1ccc(Br)cc1,5.7%,-8.4%,-12.6%,25.4,-10.8%,-0.8%
Cn1cnc([N+](=O)[O-])c1S(=O)(=O)c1ccc(Cl)cc1,-29.7%,5.01µM*,3.55µM*,-0.2,-58.4%,?
NS(=O)(=O)c1ccc(CNC(=S)NC2CCCCC2)cc1,-0.6%,-7.9%,-7.9%,-0.8,9.2%,?
Cc1ccn2c(NC3CCCC3)c(-c3ccsc3)nc2c1,8.8%,0.6%,11.2µM*,-2.4,4.1%,?
CCSc1nc(NCCN(C)C)c2c3c(sc2n1)COC(C)(CC)C3 (configuration not stated),0.6%,0.7%,5.0%,49.1,0.0%,-4.9%
Cc1ccc2nc3c(cc2c1)c(NC(=O)c1ccccn1)nn3CC(C)C,-1.3%,5.01µM*,1.78µM*,3.3,-0.8%[1.84 µM],23.1µM*
COc1cc(/C=N/NC(=O)c2ccccc2)ccc1O,3.8%,2.3%,-16.2%,1.4,0.6%,?
COCCCNC(=S)NNC(=O)c1cc(-c2ccncc2)nc2ccccc12,9.0%,?,?,17.5,3.4%,19.5%
Cc1noc(C)c1COC(=O)c1cccc(S(=O)(=O)N2c3ccccc3CC2C)c1 (configuration not stated),-7.7%,-13.1%,?,17.6,-60.3%,18.4µM*
COc1ccc2c(c1)CCC/C2=N\Nc1nc(C(=O)NN)cs1,14.8%,12.6µM*,3.55µM*,5.9,-15.2%,?
Cc1cccc(CSc2nnc(NC(=O)c3ccco3)s2)c1,8.9%,-5.9%,-6.6%,-6.7,34.6%,1.1%
CC(=O)Nc1c(C)cc(OCC(=O)O)cc1C,-3.4%,-4.3%,-2.8%,44.8,1.6%,-11.1%
Cc1ccccc1-c1n[nH]c(=S)n1Cc1ccccc1,-4.7%,-2.7%,2.0%,12.3,-16.8%,25.6%
Cc1ccc(C(=O)NC(=S)N2CCN(c3ccc([N+](=O)[O-])cc3)CC2)cc1,-2.1%,1µM*,0.708µM*,-13.6,-46.6%,-3.1%
COc1ccc(CC(=O)Nc2ccc(C)c(S(=O)(=O)N3CCCCCC3)c2)cc1,-4.1%,nt,nt,-2.5,-35.2%,?
COc1ccc2c(c1)c(/C=N/Nc1nc3ccccc3[nH]1)c(C)n2C,5.0%,15.8µM*,3.55µM*,25.2,-72.8%,?
CC(=O)N1CCN(CC(=O)Nc2ccccc2C(=O)NCc2ccc(C)cc2)CC1,5.0%,4.9%,23.6%,-27.6,-0.3%,-14.9%
CCOC(=O)N1CCC(NC(=O)c2ccc3c(c2)N(Cc2ccc(F)cc2)CCS3)CC1,-1.8%,-11.8%,23.5%,-27.9,-54.1%,18.4µM*
CCC1C(=O)N(c2nc(C)cc(C)n2)N=C1C (configuration not stated),-1.9%,-8.9%,?,-13.3,0.7%,2.7%
Cc1cc(C)n(-c2nc3ccccc3c(=O)n2OCc2ccc(F)cc2)n1,12.9%,?,?,-21.6,-54.4%,?
